PubChem BioAssay (NCATS)
Inconclusive results are not listed. Calls of active or inactive are those of the source. Unless noted, calls come from the whole dose curve; as a rule, active = well fitted curve in the direction sought with a large enough effect; inconclusive = small, poorly fitted or top-dose-only effect, or another doubt; inactive = no such curve, though single readings can be large; an effect the other way counts as inactive or inconclusive.

What was measured:
[1] = target: Cytochrome P450 1A2 (Homo sapiens) (UniProt P05177); assay: p450-cyp1a2 (AID 410; calls by dose curve; note: potency is the fitted concentration of half-maximal effect;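 for activity change, negative = inhibition: -100% = full effect of reference inhibitor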)
Cytochrome P450 1A2 (Homo sapiens), sequence (P05177 whole entry, looked up): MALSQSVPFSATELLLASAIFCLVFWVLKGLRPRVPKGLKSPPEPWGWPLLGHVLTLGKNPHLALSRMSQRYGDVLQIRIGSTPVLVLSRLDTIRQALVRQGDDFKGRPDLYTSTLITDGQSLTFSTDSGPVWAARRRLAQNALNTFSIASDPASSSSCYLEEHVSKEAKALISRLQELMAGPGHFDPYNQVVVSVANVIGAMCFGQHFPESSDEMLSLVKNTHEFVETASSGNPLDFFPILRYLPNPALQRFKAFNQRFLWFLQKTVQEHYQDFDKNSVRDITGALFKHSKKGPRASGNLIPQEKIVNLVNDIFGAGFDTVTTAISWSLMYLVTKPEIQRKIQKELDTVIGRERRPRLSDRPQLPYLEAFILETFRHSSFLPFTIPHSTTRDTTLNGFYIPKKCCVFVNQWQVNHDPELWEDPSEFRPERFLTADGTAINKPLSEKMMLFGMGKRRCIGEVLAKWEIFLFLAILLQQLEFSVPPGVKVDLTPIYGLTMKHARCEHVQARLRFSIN
Procedure, shortened: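 Read-out is luminescence from luciferin produced by CYP1A2 demethylation of Luciferin-ME (100uM, at Km). Detection reagent stopped the 60 min NADPH-dependent reaction; signals were normalized to 57 uM furafylline.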

[2] = NFAT Signaling Pathway (AID 444; active = well fitted curve in either direction with a large enough effect, not every such curve was filed as active;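 note: carbachol stimulus at about its EC50 of 1 µM final; % is set by controls: 0 for no effect and ±100 for the full control effect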); conditions: Jurkat NFAT-bla M1, carbachol, beta-lactamase ratio, 5 h; at 7.69 µM (top of the series) unless noted
Procedure, shortened: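 Jurkat cells carrying an NFAT-driven β-lactamase reporter and co-transfected muscarinic M1 receptor were treated with compound plus carbachol (1 uM final, an EC50 level) for 5 h at 37 °C. CCF4 loading followed for 1 h at RT; 460/530 nm ratio gave %activity.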

[3] = target: Glucocorticoid receptor (Homo sapiens) (UniProt P04150); assay: GR-GFP Redistribution (AID 450;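 active = compounds whose dose series gives a full or clear partial fitted curve of increased nuclear translocation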; note: potency is the fitted concentration of half-maximal effect); conditions: U2OS GR-GFP nuclear translocation, laser cytometry, 2 h
Glucocorticoid receptor (Homo sapiens), sequence (P04150 whole entry, looked up, the tested form may be a part): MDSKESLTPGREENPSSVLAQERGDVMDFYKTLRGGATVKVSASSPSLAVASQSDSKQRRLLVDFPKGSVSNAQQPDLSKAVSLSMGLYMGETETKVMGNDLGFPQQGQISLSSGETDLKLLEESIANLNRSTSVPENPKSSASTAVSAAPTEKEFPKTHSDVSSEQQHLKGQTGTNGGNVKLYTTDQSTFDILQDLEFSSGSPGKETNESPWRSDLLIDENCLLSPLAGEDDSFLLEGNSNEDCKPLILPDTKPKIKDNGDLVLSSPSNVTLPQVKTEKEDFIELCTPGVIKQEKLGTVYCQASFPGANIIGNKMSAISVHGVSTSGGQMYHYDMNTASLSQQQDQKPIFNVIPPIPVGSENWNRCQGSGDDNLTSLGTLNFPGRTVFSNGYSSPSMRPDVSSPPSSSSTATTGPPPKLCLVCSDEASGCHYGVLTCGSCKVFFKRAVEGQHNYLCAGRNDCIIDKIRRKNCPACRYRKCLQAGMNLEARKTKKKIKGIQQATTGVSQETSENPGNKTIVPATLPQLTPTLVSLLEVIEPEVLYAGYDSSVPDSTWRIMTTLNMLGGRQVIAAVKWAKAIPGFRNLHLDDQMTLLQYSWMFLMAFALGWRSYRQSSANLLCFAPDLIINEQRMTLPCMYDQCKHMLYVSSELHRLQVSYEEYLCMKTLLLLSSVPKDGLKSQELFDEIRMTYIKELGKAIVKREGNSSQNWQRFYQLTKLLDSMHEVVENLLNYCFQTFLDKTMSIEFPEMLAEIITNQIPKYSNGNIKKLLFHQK

[4] = target: Glucocorticoid receptor (Homo sapiens) (UniProt P04150); assay: GR-EFC Redistribution (AID 451; calls by dose curve; note: potency is the fitted concentration of half-maximal effect); conditions: CHO-K1 GR-EFC translocation, beta-gal luminescence, 2 h
Procedure, shortened: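 CHO-K1 cells stably expressing nuclear-localized β-gal enzyme acceptor and GR fused C-terminally to the enzyme donor fragment; ligand-driven nuclear translocation restores β-gal by complementation. Compounds titrated up to 46 uM final, 2 h at 37 °C; luminescence read.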

[5] = target: Mitogen-activated protein kinase 10 (Mus musculus) (UniProt Q61831); assay: JNK3 AlphaScreen Assay (AID 530; active = well fitted curve in either direction with a large enough effect, not every such curve was filed as active;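 note: kinase came from lysate of stimulated human HepG2 cells; signal reports phosphorylation of biotinylated GST-cJun 1-79 at Ser73 with 10 µM ATP; % is set by controls: 0 for no effect and ±100 for the full control effect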)
Procedure, shortened: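 Biotinylated GST-cJun(1-79) served as substrate for JNK3 in HepG2 lysates stimulated with IL-1beta and TNF-alpha. ATP was 10 uM final, pH 7.6. Ser73 phosphorylation was quantified by AlphaScreen (680 nm excitation).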

[6] = target: Cytochrome P450 3A4 (Homo sapiens) (UniProt P08684); assay: qHTS Assay for Activators of Cytochrome P450 3A4 (AID 885); note: nearly all actives have a fitted effect of over 65% in size
Cytochrome P450 3A4 (Homo sapiens), sequence (P08684 whole entry, looked up): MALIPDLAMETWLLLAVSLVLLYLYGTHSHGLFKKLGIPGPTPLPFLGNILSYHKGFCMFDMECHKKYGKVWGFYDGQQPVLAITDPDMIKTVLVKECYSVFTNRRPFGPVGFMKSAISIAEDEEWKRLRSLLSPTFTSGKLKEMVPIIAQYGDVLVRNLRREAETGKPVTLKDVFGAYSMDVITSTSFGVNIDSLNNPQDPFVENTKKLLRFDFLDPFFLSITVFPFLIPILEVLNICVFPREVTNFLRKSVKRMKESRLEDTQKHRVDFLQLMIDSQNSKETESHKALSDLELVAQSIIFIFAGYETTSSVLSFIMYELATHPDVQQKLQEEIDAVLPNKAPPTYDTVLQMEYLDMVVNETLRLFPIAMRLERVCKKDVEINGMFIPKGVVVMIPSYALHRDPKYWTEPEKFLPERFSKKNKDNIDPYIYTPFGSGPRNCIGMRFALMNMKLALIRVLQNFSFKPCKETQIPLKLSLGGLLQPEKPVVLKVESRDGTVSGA
Procedure, shortened: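 Activators are scored by enhanced luminescence from CYP3A4 conversion of luciferin-PPXE (25uM, equal to KM) to luciferin, after 60 min at RT with an NADPH-regenerating system.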

[7] = qHTS Assay for Identification of Small Molecule Agonists for Hypoxia Response Element Signaling Pathway (AID 914; active = well fitted activation curve with a large enough effect in the signal ratio, with a control signal flat, not every such curve was filed as active; the % refers to the signal ratio; note: potency is the fitted concentration of half-maximal effect); conditions: ME-180 HRE-bla reporter, beta-lactamase ratio, CoCl2, 17 h; activation: hits give high values
Procedure, shortened: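 HRE-bla ME-180 assay for agonist-like enhancement of an EC50 CoCl2 stimulus: 17 h at 37 degrees Celsius, CCF4 for 2.5 h, ratiometric 460/530 nm signal converted to %Activity and fitted to AC50.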

[8] = target: Dual specificity protein kinase CLK4 (Homo sapiens) (UniProt Q9HAZ1); assay: qHTS Assay for Inhibitors of CDC-like Kinase 4 (Kinase-Glo Assay) (AID 1770); note: nearly all actives have a fitted effect of over 65% in size; note: potency is the fitted concentration of half-maximal effect
Dual specificity protein kinase CLK4 (Homo sapiens), sequence (Q9HAZ1 whole entry, looked up): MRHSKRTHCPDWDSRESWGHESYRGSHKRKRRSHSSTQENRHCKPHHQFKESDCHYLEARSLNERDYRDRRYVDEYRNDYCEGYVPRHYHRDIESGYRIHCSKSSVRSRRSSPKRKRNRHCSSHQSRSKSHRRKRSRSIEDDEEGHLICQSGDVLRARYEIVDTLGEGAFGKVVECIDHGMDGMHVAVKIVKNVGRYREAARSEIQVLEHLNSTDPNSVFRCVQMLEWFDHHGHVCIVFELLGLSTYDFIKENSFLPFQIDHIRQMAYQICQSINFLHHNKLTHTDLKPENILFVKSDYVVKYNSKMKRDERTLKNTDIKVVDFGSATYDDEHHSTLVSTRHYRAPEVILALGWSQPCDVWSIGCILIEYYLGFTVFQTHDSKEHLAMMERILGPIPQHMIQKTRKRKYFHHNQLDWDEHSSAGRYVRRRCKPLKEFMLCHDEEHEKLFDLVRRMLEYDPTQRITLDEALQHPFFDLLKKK
Procedure, shortened: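 Readout: Kinase-Glo luminescence from ATP left after a 4.5 h room-temperature reaction of 25 nM Clk4 with 100 uM RS peptide and 1 uM ATP (final). Buffer: 25 mM Tris pH 7.5, 10 mM MgCl2.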

[9] = target: Dual specificity protein kinase CLK4 (Homo sapiens) (UniProt Q9HAZ1); assay: qHTS Assay for Inhibitors of CDC-like Kinase 4 (ADP-Glo Assay) (AID 1771); note: nearly all actives have a fitted effect of over 70% in size; note: potency is the fitted concentration of half-maximal effect
Procedure, shortened: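 In this ADP-Glo format, 1 uM ATP and 100 uM RS peptide served as substrates for 25 nM Clk4 in Mg2+/EGTA/DTT/Triton buffer; reactions ran 1 hr at room temperature before luminescent ADP quantification.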

[10] = target: Dual specificity protein kinase CLK4 (Homo sapiens) (UniProt Q9HAZ1); assay: qHTS Assay for Inhibitors of CDC-like Kinase 4 (ADP-FP Assay) (AID 1795); note: nearly all actives have a fitted effect of over 60% in size; note: potency is the fitted concentration of half-maximal effect
Procedure, shortened: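 FP readout: Orange Transcreener ADP2 tracer (4 nM) plus ADP antibody, read after 30 min at room temperature. Kinase step: 6.25 nM Clk4, 100 uM RS peptide, 1 uM ATP, pH 7.5, 1 h.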

[11] = target: Ubiquitin carboxyl-terminal hydrolase 1 (Homo sapiens) (UniProt O94782); assay: Inhibitors of USP1/UAF1: Pilot qHTS (AID 504865);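 note: rhodamine fluorescence freed from ubiquitin-rhodamine substrate followed over time; top concentration of the series differs between compounds; % is set by controls: 0 for no effect and ±100 for the full control effect; nearly all actives have a fitted effect of over 35% in size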
Ubiquitin carboxyl-terminal hydrolase 1 (Homo sapiens), sequence (O94782 whole entry, looked up): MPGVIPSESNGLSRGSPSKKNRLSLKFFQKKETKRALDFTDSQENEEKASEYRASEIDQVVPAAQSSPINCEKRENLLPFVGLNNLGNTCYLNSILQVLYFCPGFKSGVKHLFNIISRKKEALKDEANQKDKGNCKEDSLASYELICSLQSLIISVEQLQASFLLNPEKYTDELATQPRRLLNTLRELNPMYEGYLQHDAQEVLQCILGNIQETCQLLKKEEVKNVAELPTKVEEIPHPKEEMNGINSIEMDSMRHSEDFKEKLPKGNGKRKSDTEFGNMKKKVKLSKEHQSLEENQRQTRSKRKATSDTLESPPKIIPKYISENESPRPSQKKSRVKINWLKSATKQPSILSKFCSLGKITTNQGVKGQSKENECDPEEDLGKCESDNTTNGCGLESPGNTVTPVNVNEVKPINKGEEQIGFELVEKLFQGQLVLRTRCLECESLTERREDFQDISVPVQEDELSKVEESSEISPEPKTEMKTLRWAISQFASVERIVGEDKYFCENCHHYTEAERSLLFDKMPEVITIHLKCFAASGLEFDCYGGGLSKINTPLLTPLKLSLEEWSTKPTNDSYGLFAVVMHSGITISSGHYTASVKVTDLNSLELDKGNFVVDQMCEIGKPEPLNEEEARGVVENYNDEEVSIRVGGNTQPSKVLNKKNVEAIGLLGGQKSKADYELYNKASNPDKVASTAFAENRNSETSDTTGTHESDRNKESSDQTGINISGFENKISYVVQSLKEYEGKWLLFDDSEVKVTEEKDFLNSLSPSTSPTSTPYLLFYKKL
Procedure, shortened: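 1nM USP1/UAF1 + cpd, 15 min RT; start w/ Ub-Rho 150nM final; kinetic FL 480/540 nm, 6 reads q60 s. Buffer 50mM HEPES pH 7.8, 0.5mM EDTA, 1mM TCEP, 0.01% Tween-20, 0.1 mg/ml BSA.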

[12] = Primary qHTS for small molecule stabilizers of the endoplasmic reticulum resident proteome: Secreted ER Calcium Modulated Protein (SERCaMP) assay (AID 1508630); note: % is set by controls: 0 for no effect and ±100 for the full control effect
Procedure, shortened: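 The SH-SY5Y reporter protocol was run at 3 concentrations up to 38.3 uM (primary) or 11 concentrations (follow-up): 16 h compound, 100 nM thapsigargin for 4 h, then extracellular luciferase luminescence.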

[13] = AP1 Signaling Pathway (AID 357; active = well fitted curve in either direction with a large enough effect, not every such curve was filed as active;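 note: ME-180 reporter cells stimulated with EGF at its EC50 level; % is set by controls: 0 for no effect and ±100 for the full control effect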); conditions: ME-180 AP-1-bla reporter, EGF-induced, beta-lactamase ratio, 5 h; at 7.69 µM (top of the series) unless noted
Procedure, shortened: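 Read-out was the 460nm/530nm emission ratio (excitation 405nm) after CCF4 loading for 2.5 hours at room temperature. Cells carried an AP-1-driven beta-lactamase reporter, were stimulated with EC50 EGF plus compound for 5 hours, and AC50 values came from titrations.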

[14] = Stat Signaling Pathway (AID 446; active = well fitted curve in either direction with a large enough effect, not every such curve was filed as active); conditions: ME-180 (cervical carcinoma) SIE beta-lactamase reporter, IL-6 stimulated, 5 h; at 7.69 µM (top of the series) unless noted
Procedure, shortened: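 Emission at 460 and 530 nm (excitation 405 nm) reports SIE-controlled beta-lactamase in ME-180 cells. Cells received compound with 40 pM IL-6 for 5 hrs at 37 C; data scaled between 300 pM IL-6 and 125 nM JAK-inhibitor controls.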

[15] = target: 3',5'-cyclic-AMP phosphodiesterase 4B (Homo sapiens) (UniProt Q07343); assay: qHTS Assay for Inhibitors of PDE-IV (AID 607; active = well fitted activation curve with a large enough effect in the main read-out, with a control signal flat, not every such curve was filed as active; note: % of control where 0% means no effect)
3',5'-cyclic-AMP phosphodiesterase 4B (Homo sapiens), sequence (Q07343 whole entry, looked up): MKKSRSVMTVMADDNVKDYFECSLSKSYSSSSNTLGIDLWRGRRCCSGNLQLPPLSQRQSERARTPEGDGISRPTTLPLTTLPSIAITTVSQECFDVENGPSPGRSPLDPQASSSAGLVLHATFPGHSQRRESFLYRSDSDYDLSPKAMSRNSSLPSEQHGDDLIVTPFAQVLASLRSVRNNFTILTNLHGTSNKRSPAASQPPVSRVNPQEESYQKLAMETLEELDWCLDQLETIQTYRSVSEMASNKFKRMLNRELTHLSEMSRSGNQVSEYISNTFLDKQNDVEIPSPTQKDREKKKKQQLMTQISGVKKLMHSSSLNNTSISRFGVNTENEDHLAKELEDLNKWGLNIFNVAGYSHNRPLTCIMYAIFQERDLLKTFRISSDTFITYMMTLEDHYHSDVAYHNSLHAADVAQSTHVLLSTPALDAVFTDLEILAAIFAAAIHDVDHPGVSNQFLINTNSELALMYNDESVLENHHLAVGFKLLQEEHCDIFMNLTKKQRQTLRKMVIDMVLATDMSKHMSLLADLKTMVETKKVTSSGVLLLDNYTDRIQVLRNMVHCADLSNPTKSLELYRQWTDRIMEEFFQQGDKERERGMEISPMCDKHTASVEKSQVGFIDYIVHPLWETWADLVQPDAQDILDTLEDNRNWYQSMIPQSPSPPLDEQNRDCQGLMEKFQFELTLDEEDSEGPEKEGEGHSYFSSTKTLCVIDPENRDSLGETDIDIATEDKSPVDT
Procedure, shortened: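 The readout is membrane depolarisation from a cAMP-sensing CNG channel, detected with a potential dye at ex 535/em 590. Cells were HEK293-derived (endogenous PDE-IV) at 1000 cells/well, titrated up to 22.9 uM final.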

[16] = target: Lysosomal acid glucosylceramidase (Homo sapiens) (UniProt P04062); assay: Glucocerebrosidase-p2 (AID 348; in the data active = potency below about 10 µM; note: potency is the fitted concentration of half-maximal effect); conditions: purified GBA, blue fluorogenic substrate, 40 min
Lysosomal acid glucosylceramidase (Homo sapiens), sequence (P04062 whole entry, looked up): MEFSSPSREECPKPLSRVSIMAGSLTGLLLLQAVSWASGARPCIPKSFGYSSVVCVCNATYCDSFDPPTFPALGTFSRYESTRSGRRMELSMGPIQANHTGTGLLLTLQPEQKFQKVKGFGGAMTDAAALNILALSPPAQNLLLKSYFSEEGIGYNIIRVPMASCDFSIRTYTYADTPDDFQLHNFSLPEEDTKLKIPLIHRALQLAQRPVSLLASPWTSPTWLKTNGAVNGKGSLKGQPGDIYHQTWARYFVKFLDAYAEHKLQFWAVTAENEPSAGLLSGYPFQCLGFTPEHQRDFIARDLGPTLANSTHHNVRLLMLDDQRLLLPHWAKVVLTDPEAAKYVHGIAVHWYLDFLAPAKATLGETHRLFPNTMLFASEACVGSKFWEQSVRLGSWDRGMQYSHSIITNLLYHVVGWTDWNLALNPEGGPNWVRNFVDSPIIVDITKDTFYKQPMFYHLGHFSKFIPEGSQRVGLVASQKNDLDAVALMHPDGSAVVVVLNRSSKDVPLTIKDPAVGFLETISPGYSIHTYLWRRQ
Procedure, shortened: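 Normal human glucocerebrosidase (0.2 nM) with blue fluorogenic substrate (80 uM final) in citrate/phosphate pH 5.9 with 10mM sodium taurocholate, 0.01% tween-20; 40 min RT, NaOH/glycine stop; fluorescence Ex 365/Em 440; AC50 from a titration from 0.6 nM upwards.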

[17] = target: Cytochrome P450 3A4 (Homo sapiens) (UniProt P08684); assay: qHTS Assay for Inhibitors and Substrates of Cytochrome P450 3A4 (AID 884); note: potency is the fitted concentration of half-maximal effect; nearly all actives have a fitted effect of over 50% in size
Procedure, shortened: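 Luminescent readout of luciferin produced by CYP3A4 (20 nM) dealkylation of Luciferin-PPXE, 25 uM (its KM). NADPH-driven reaction ran 60 min at RT after 10 min compound preincubation; data scaled to 57 uM ketoconazole as 100% inhibition.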

[18] = target: Cytochrome P450 2C19 (Homo sapiens) (UniProt P33261); assay: qHTS Assay for Inhibitors and Substrates of Cytochrome P450 2C19 (AID 899); note: potency is the fitted concentration of half-maximal effect; nearly all actives have a fitted effect of over 60% in size
Cytochrome P450 2C19 (Homo sapiens), sequence (P33261 whole entry, looked up): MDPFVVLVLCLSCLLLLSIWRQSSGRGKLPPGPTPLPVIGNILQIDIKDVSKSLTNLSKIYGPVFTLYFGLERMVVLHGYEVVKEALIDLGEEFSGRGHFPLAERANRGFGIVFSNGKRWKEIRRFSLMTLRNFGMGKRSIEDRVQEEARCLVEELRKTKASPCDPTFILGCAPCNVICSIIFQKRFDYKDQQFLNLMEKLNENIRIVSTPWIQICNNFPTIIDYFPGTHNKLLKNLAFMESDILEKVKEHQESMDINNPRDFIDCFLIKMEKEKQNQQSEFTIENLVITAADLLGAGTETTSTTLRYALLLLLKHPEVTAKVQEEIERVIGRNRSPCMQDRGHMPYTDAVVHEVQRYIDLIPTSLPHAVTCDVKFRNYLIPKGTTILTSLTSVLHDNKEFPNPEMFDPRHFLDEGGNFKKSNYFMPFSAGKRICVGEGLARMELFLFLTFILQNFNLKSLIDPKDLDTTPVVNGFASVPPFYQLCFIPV
Procedure, shortened: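 In 50mM KPO4, the reaction held 5nM enzyme and KM-level (10uM) Luciferin-H EGE; it ran 60 min at 37C after NADPH regeneration and a 10 min compound preincubation. Luminescence values were scaled to 57uM ketoconazole as complete inhibition.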

CCNc1ncc2nc(-c3ccc(OC)cc3)c(=O)n(Cc3cccs3)c2n1
active: Potency [1] 631 nM | Potency [7] 3.16 µM
inactive: activity change, negative = inhibition [2] 2.94% | Potency [3] > 9.22 µM | Potency [4] > 46 µM | Potency [5] | Potency [6] | Potency [8] | Potency [9] | Potency [10] | Potency [11] | outcome [12]

CN1CCN(c2ncc3nc(-c4cn(C)c5ccccc45)c(=O)n(-c4ccccc4)c3n2)CC1
inactive: activity change, negative = inhibition [13] 2.43% | activity change, negative = inhibition [2] 20% | activity, negative = inhibition [14] 4.99% | Potency [3] > 9.22 µM | Potency [4] > 46 µM | Potency [5] | Potency [15] | Potency [6] | Potency [8] | Potency [9] | Potency [10] | outcome [12]
active: Potency [1] 15800 nM

Cc1cnc(CNc2ccnc(-c3cccc(C#N)c3)n2)cn1
active: Potency [1] 1260 nM | Potency [8] 22.4 µM | Potency [9] 15.8 µM
inactive: Potency [16] > 11.4 µM | activity change, negative = inhibition [13] -12.1% | activity change, negative = inhibition [2] 16.3% | activity, negative = inhibition [14] 6.8% | Potency [3] > 46 µM | Potency [4] > 46 µM | Potency [5] | Potency [15] | Potency [6] | Potency [11] | outcome [12]

CS(=O)(=O)Nc1cccc(-c2nccc(Nc3ccc(F)cc3)n2)c1
active: Potency [1] 126 nM | Potency [8] 15.8 µM | Potency [9] 10 µM | Potency [10] 11.2 µM
inactive: activity change, negative = inhibition [2] 2.44% | activity, negative = inhibition [14] -20.3% | Potency [3] > 46 µM | Potency [4] > 46 µM | Potency [5] | Potency [15] | Potency [6] | outcome [12]

COc1cccc(-c2ccc3ncnc(NC4CC4)c3c2)c1
inactive: activity change, negative = inhibition [2] 2.56% | Potency [4] > 46 µM | Potency [5] | Potency [6] | Potency [11] | outcome [12]
active: Potency [1] 200 nM | Potency [17] 2 µM | Potency [18] 1.26 µM | Potency [8] 0.447 µM | Potency [9] 0.316 µM | Potency [10] 0.126 µM

CN(C)c1ncc2nc(-c3cc(F)cc(F)c3)c(=O)n(CCc3ccccc3)c2n1
active: Potency [7] 2.51 µM
inactive: Potency [1] | Potency [3] > 9.22 µM | Potency [4] > 46 µM | Potency [15] | Potency [8] | Potency [9] | Potency [10] | Potency [11] | outcome [12]

Cc1cnc(CNc2ncncc2-c2ccoc2)cn1
inactive: Potency [16] > 11.4 µM | activity change, negative = inhibition [13] 0.489% | activity change, negative = inhibition [2] -1.22% | activity, negative = inhibition [14] 3.39% | Potency [3] > 46 µM | Potency [4] > 46 µM | Potency [5] | Potency [15] | Potency [6] | Potency [8] | Potency [9] | Potency [11] | outcome [12]
active: Potency [1] 12600 nM | Potency [17] 2 µM
